{"source": "PubChem BioAssay AID485346", "about": "(Sanford-Burnham Center for Chemical Genomics, 2010)", "note": "In all, about 330,000 compounds went through this assay and about 10,000 (3%) were called active. Many of the other results were omitted from the sample, so actives are more common in it than they were. A number with no mark means an inactive call.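 The calls were made as follows: active = inhibition of at least 50% at 8 µM in the primary screen; inactive = the rest.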"}
{"target": "Protein Mdm4 (Homo sapiens) + E3 ubiquitin-protein ligase Mdm2 (Homo sapiens) (UniProt O15151+Q00987)", "sequence (O15151 whole entry, looked up)": "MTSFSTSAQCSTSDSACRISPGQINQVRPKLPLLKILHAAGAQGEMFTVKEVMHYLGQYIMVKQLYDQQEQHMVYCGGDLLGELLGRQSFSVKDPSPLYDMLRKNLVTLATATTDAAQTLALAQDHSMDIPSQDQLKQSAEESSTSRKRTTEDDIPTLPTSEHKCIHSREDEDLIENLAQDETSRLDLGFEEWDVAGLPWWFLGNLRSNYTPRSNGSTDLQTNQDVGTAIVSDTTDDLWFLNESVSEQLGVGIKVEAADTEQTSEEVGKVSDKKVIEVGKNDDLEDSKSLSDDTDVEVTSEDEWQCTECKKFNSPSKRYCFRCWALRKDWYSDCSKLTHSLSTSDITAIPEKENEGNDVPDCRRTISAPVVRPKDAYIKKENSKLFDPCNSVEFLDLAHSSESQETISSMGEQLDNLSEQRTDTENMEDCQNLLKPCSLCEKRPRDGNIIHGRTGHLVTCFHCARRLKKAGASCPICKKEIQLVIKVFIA", "sequence (Q00987 whole entry, looked up)": "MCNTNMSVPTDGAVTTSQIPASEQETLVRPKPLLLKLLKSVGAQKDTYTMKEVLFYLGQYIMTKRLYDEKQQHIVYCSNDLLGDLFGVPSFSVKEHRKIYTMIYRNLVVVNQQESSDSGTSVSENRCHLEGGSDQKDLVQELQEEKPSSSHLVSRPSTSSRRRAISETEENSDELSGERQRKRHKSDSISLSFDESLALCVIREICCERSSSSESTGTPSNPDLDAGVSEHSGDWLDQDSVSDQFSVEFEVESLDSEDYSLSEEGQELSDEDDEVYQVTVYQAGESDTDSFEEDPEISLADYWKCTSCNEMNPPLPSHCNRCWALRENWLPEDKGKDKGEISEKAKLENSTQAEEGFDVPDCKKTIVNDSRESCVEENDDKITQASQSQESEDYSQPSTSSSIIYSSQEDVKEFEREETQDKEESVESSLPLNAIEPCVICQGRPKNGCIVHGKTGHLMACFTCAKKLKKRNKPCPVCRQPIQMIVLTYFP", "assay": "disruptors of Mdm2/MdmX RING complex – cell-based, luminescence, split luciferase, SaOS-2, uHTS, primary screen (AID 485346)", "conditions": "SaOS-2 split-luciferase Mdm2/MdmX complementation, at 8 µM, hits give high values"}
{"compound": "CCCc1cc(=O)[nH]c(SCC(=O)OCc2ccccc2)n1", "inhibition": "18.4%"}
{"compound": "O=C(NC(=S)Nc1ccc2oc(=O)ccc2c1)c1ccc(-c2cccc(Cl)c2Cl)o1", "inhibition": "80.7% (active)"}
{"compound": "COc1ccc(Br)cc1C(=O)Nc1cccc(C)c1C", "inhibition": "-15.3%"}
{"compound": "COCCn1cnc2c1c(=O)n(Cc1ccc(Br)cc1)c(=O)n2Cc1ccccc1", "inhibition": "31.5%"}
{"compound": "CC(=O)Nc1ccc(S(=O)(=O)Nc2nc3n(n2)C(c2ccccc2)CC(=O)N3)cc1", "note": "(centres undefined)", "inhibition": "12.5%"}
{"compound": "Cc1nc2c(C(=O)NCc3cccs3)cnn2c(C)c1Cc1ccc(F)cc1", "inhibition": "5.96%"}
{"compound": "O=C(NCCCO)c1cc2c([nH]c3ccccc32)c(-c2ccc(F)cc2)n1", "inhibition": "40.9%"}
{"compound": "NC(=O)Cc1nc2scc(-c3ccc(Cl)cc3)c2c(=O)[nH]1", "inhibition": "-0.903%"}
{"compound": "COC(=O)c1ccc(COc2ccc(/C=N/NC(=O)C(=O)Nc3ccc(OC)cc3)cc2OC)o1", "inhibition": "36.6%"}
{"compound": "Cc1ccc(C(=O)Nc2ccc(NC(=O)c3cccs3)cc2)c(C)c1", "inhibition": "-14.7%"}
{"compound": "COCCCNC(=S)N(CCN(C)C)Cc1cc2cc3c(cc2[nH]c1=O)OCCO3", "inhibition": "-4.07%"}
{"compound": "Brc1ccc(CN2CC[C@H]3C=CCc4cccc(c43)C2)cc1", "inhibition": "3.41%"}
{"compound": "O=C(CCCN1C(=O)/C(=C/c2ccccc2)SC1=S)Nc1ccc(O)cc1", "inhibition": "94.8% (active)"}
{"compound": "CCn1cc(CCC(=O)NCc2ccc(F)cc2)c2ccccc21", "inhibition": "-7.13%"}
{"compound": "CN(C)CCN(C(=O)CN1C(=O)c2ccccc2C1=O)c1nc2cc3c(cc2s1)OCCO3", "inhibition": "-9.56%"}
{"compound": "Cc1cccc(NC(=O)CN2CCN(CC(=O)NCC3(N4CCCCC4)CCCCC3)CC2)c1C", "inhibition": "-24.2%"}
{"compound": "O=C(CSc1nc(Nc2ccccc2)nc(N2CCOCC2)n1)Nc1cc(Cl)ccc1O", "inhibition": "81.9% (active)"}
{"compound": "CCCC(CNC(=O)COC(=O)C1=NNC(=O)CC1)c1ccc(Cl)cc1Cl", "note": "(centres undefined)", "inhibition": "-11.5%"}
{"compound": "Cc1ccc(S(=O)(=O)NCCC(=O)OCC(=O)N(C)c2ccccc2)cc1", "inhibition": "-1.91%"}
{"compound": "COc1cccc(CNC(=O)CN2C(=O)NC(Cc3ccccc3)(c3ccccc3)C2=O)c1", "note": "(centres undefined)", "inhibition": "-11%"}
{"compound": "CCOc1ccc(S(=O)(=O)Nc2ccc(OC)nc2)cc1", "inhibition": "-9.26%"}
{"compound": "C[C@@H]1CC[C@]2(O[C@@H](CCO)C[C@H](O)[C@H]2O)O1", "inhibition": "16.3%"}
{"compound": "COC(=O)C1C(=O)NCC1c1ccc(C)cc1", "note": "(centres undefined)", "inhibition": "13%"}
{"compound": "CCOC(=O)N1CCN(CCC(=O)Nc2cc(OC)ccc2OC)CC1", "inhibition": "-21.2%"}
